Measured values as given in PubChem BioAssay (NCATS).
Records with an inconclusive call do not appear. A call without a number means that no potency is given here. A number with no mark means an inactive call. Calls of active or inactive are those of the source. The call rests on the fitted dose curve; in most records, active means well fitted inhibition curve with a large enough effect; inconclusive means small, poorly fitted or top-dose-only effect; inactive means flat fitted curve, though single readings scatter.

How the values were obtained:
[1] = qHTS profiling for inhibitors of Plasmodium falciparum proliferation (AID 504749); on all read-outs here: nearly all actives have a fitted effect of over 60% in size; conditions: P. falciparum in erythrocytes, SYBR Green DNA, 72 h; for activity, negative = inhibition: at 28.7 µM (top of the series)
Outline: (§1)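 Fluorescence of SYBR Green-bound parasite DNA, read at 485/535 nm, served as the growth measure. Infected erythrocytes were cultured with compound 72 h; artemisinin (0.29 uM) and DMSO wells defined the normalization range.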

[2] = tested on: 7G8; assay: as above; conditions: P. falciparum in erythrocytes, SYBR Green DNA, 72 h; series mostly up to 28.7 µM
Outline: as §1

[3] = tested on: AS120; assay: as above; conditions: P. falciparum in erythrocytes, SYBR Green DNA, 72 h; series mostly up to 28.7 µM
Outline: as §1

[4] = tested on: CP191; assay: as above; conditions: P. falciparum in erythrocytes, SYBR Green DNA, 72 h; series mostly up to 28.7 µM
Outline: as §1

[5] = tested on: 3D7; assay: as above; conditions: P. falciparum in erythrocytes, SYBR Green DNA, 72 h; series mostly up to 28.7 µM
Outline: as §1

[6] = tested on: ATS95; assay: as above; conditions: P. falciparum in erythrocytes, SYBR Green DNA, 72 h; series mostly up to 28.7 µM
Outline: as §1

[7] = tested on: C2A; assay: as above; conditions: P. falciparum in erythrocytes, SYBR Green DNA, 72 h; series mostly up to 28.7 µM
Outline: as §1

[8] = tested on: CP185; assay: as above; conditions: P. falciparum in erythrocytes, SYBR Green DNA, 72 h; series mostly up to 28.7 µM
Outline: as §1

[9] = tested on: CP192; assay: as above; conditions: P. falciparum in erythrocytes, SYBR Green DNA, 72 h; series mostly up to 28.7 µM
Outline: as §1

[10] = tested on: CP203; assay: as above; conditions: P. falciparum in erythrocytes, SYBR Green DNA, 72 h; series mostly up to 28.7 µM
Outline: as §1

[11] = tested on: AA1029; assay: as above; conditions: P. falciparum in erythrocytes, SYBR Green DNA, 72 h; series mostly up to 28.7 µM
Outline: as §1

[12] = tested on: ATS189; assay: as above; conditions: P. falciparum in erythrocytes, SYBR Green DNA, 72 h; series mostly up to 28.7 µM
Outline: as §1

[13] = tested on: CP194; assay: as above; conditions: P. falciparum in erythrocytes, SYBR Green DNA, 72 h; series mostly up to 28.7 µM
Outline: as §1

[14] = tested on: CP201; assay: as above; conditions: P. falciparum in erythrocytes, SYBR Green DNA, 72 h; series mostly up to 28.7 µM
Outline: as §1
Potency means the concentration at half of the fitted maximal effect.

COC(=O)C1=C(C)NC(C)=C(C(=O)OCC(C)C)C1c1ccccc1[N+](=O)[O-] (stereo not drawn)
Potency ([1]; parasite line A): 11.2 µM (active) | Potency ([1]; parasite line B): 10 µM (active) | Potency [2]: 3.16 µM (active) | Potency [3]: 10 µM (active) | Potency [4]: 12.6 µM (active)

Cc1nc2ccccc2n1Cc1ccc(Cl)cc1
Potency ([1]; parasite line A): 12.6 µM (active) | Potency [5]: inactive | Potency [6]: inactive | Potency [7]: inactive | Potency [8]: inactive | Potency [9]: inactive | Potency [10]: inactive

CCCCCCOc1ccccc1C(N)=O
activity, negative = inhibition ([1]; parasite line A): -23.7% | activity, negative = inhibition ([1]; parasite line B): 1.07% | Potency [5]: inactive | Potency [2]: inactive | Potency [11]: inactive | Potency [3]: inactive | Potency [12]: inactive | Potency [6]: inactive | Potency [7]: inactive | Potency [8]: inactive | Potency [4]: inactive | Potency [9]: inactive | Potency [13]: inactive | Potency [14]: inactive | Potency [10]: inactive

CCCC(=O)OC[C@@H](OC(=O)CCC)[C@@H](OC(=O)CCC)[C@H](Cn1c2nc(=O)[nH]c(=O)c-2nc2cc(C)c(C)cc21)OC(=O)CCC
activity, negative = inhibition ([1]; parasite line A): -28.7% | Potency [12]: inactive | Potency [9]: inactive | Potency [13]: inactive | Potency [14]: inactive | Potency [10]: inactive

CC1(C)C[C@@H]1C(=O)N/C(=C\CCCCSC[C@H](N)C(=O)O)C(=O)O
activity, negative = inhibition ([1]; parasite line A): 10.1% | activity, negative = inhibition ([1]; parasite line B): -12.7% | Potency [5]: inactive | Potency [2]: inactive | Potency [11]: inactive | Potency [3]: inactive | Potency [12]: inactive | Potency [6]: inactive | Potency [7]: inactive | Potency [8]: inactive | Potency [4]: inactive | Potency [9]: inactive | Potency [13]: inactive | Potency [14]: inactive | Potency [10]: inactive

CCCCCC[C@@H](O)C/C=C\CCCCCCCC(=O)O
activity, negative = inhibition ([1]; parasite line A): -10.4% | activity, negative = inhibition ([1]; parasite line B): -8.48% | Potency [5]: inactive | Potency [2]: inactive | Potency [11]: inactive | Potency [3]: inactive | Potency [12]: inactive | Potency [6]: inactive | Potency [7]: inactive | Potency [8]: inactive | Potency [4]: inactive | Potency [9]: inactive | Potency [13]: inactive | Potency [14]: inactive | Potency [10]: inactive

c1ccc2sc(SSc3nc4ccccc4s3)nc2c1
activity, negative = inhibition ([1]; parasite line A): 6.98% | activity, negative = inhibition ([1]; parasite line B): -5.71% | Potency [5]: inactive | Potency [2]: inactive | Potency [11]: inactive | Potency [3]: inactive | Potency [12]: inactive | Potency [6]: inactive | Potency [7]: inactive | Potency [8]: inactive | Potency [4]: inactive | Potency [9]: inactive | Potency [13]: inactive | Potency [14]: inactive | Potency [10]: inactive

N=c1ccn2c(n1)O[C@H]1[C@H](O)[C@@H](CO)O[C@H]12
activity, negative = inhibition ([1]; parasite line A): 4.44% | activity, negative = inhibition ([1]; parasite line B): 4.16% | Potency [5]: inactive | Potency [2]: inactive | Potency [11]: inactive | Potency [3]: inactive | Potency [12]: inactive | Potency [6]: inactive | Potency [7]: inactive | Potency [8]: inactive | Potency [4]: inactive | Potency [9]: inactive | Potency [13]: inactive | Potency [14]: inactive | Potency [10]: inactive
